Bioassay records as filed in PubChem.
MCF10A rerep = induces DNA re-replication in MCF 10a normal breast cells; Potency, µM (highest dose often 46.1 µM), hits mostly activators; MCF 10A DNA re-replication, Hoechst nuclear intensity, 48 h; actives 2.9% (n = 350,000); AID 624296; also: nearly all actives have a fitted effect of over 50% in size
KB-3-1 cytotox = kills parental KB-3-1 adenocarcinoma cells. KB-3-1 viability, CellTiter-Glo ATP luminescence, 72 h. Potency, µM (titrated, usually from 46.1 µM), usual class: cytotoxic. actives 1.4% (n = 400,000). AID 1347075; also: nearly all actives have a fitted effect of over 60% in size
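Viability of parental KB-3-1 cells, measured by CellTiter-Glo luminescence, followed a 72 h incubation at 37 °C with pinned compounds in phenol-red-free DMEM containing 10% FBS.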
HT1080NT lethal = kills 2HG-producing HT-1080-NT fibrosarcoma cells | HT-1080-NT fibrosarcoma viability, CellTiter-Glo ATP luminescence, 48 h | Potency, µM (highest dose often 46.1 µM), actives largely listed as cytotoxic | actives 1.6% (n = 360,000) | AID 686970;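 also: NT is the 2HG producing partner of a matched IDH1 knockdown line; nearly all actives have a fitted effect of over 55% in size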
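HT-1080-NT; 750 cells/well; 5% FBS RPMI; 48 h compound, 37 degrees C; CellTiter-Glo luminescence; curve fitting and curve-class assignment.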
SW480 rereplic = DNA re-replication induction in SW480 cells; SW480 DNA re-replication, Hoechst DNA content imaging, 48 h; Potency, µM (top dose mostly 46.1 µM), most hits filed as activators; actives 1.8% (n = 340,000); also: nearly all actives have a fitted effect of over 55% in size
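SW480 cells exposed to compounds for 48 hr at 37 C, 5% CO2, then Hoechst-stained 40 min. Nuclear DNA content imaged by fluorescence scanning (405 nm excitation, 500-530 nm emission); re-replication scored as increased high-intensity nuclei.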
HT1080 IDH1KD tx = kills HT-1080 cells with IDH1 knockdown | HT-1080 IDH1 knockdown viability, ATP luminescence, 48 h | Potency, µM (titrated, usually from 46.1 µM), most hits filed as cytotoxic | actives 2% (n = 360,000) | AID 686971
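Knockdown cells (IDH1KD HT-1080) received compounds 2 h after plating at 750 cells/well and were kept 48 h at 37 °C in 5% FBS RPMI. A CellTiter-Glo luminescence read gave % activity for curve fitting.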
KB-V1 cytotox = KB-V1 MDR subline cytotoxicity; KB-V1 MDR cells viability, CellTiter-Glo, 72 h; Potency, µM (doses to about 46.1 µM), usual class: cytotoxic; actives 3.4% (n = 400,000); AID 1347076; also: nearly all actives have a fitted effect of over 60% in size
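Readout: CellTiter-Glo luminescence, 10 min after addition. Cells: KB-V1 MDR subline, 72 h at 37 degrees C with compound. Analysis: corrected, normalized data fitted to concentration-effect curves.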
Large screens that a line does not name were inactive. The list is not random: actives were taken first. Their share in the collection is about 7.9%. Calls follow the shape of the dose curve; as a rule, active = well fitted curve in the direction sought with a large enough effect; inconclusive = small, poorly fitted or top-dose-only effect, or another doubt; inactive = no such curve, though single readings can be large; an effect the other way counts as inactive or inconclusive.

Cc1ccc(C(O)(c2ccccc2)c2ccccc2C(C)N(C)C)c(C)c1 (stereo unspecified)	HT1080NT lethal inconclusive, HT1080 IDH1KD tx inconclusive, KB-V1 cytotox 18.4µM
Cc1cc(/C=N/NC(=O)Cn2c3ccccc3c(=O)c3ccccc32)c(C)n1-c1ccccc1	MCF10A rerep 21µM, HT1080NT lethal inconclusive, HT1080 IDH1KD tx inconclusive
CN(C)c1nc(NCc2ccccc2)nc(N/N=C/c2ccc3c(c2)OCO3)n1	MCF10A rerep 23.1µM, KB-V1 cytotox inconclusive
COc1cccc(C(=O)NNC2=C(C(=O)C(F)(F)F)CCC2)c1	KB-3-1 cytotox inconclusive, HT1080NT lethal inconclusive, SW480 rereplic inconclusive, HT1080 IDH1KD tx 12µM
CN(C)CCNC(=O)c1c(CSc2ccc(Cl)cc2)noc1C(=O)NCc1ccccc1	none
Cc1ccc(N(CC(=O)Nc2cc(Cl)ccc2Oc2ccccc2)S(C)(=O)=O)c(C)c1	MCF10A rerep inconclusive, KB-3-1 cytotox inconclusive, KB-V1 cytotox inconclusive
O=C(COC(=O)c1cc(=O)[nH]c2ccccc12)NC(=O)c1ccccc1	SW480 rereplic 25.9µM
Oc1ccccc1N=Nc1ccccc1O	KB-3-1 cytotox 7.3µM, HT1080NT lethal inconclusive, SW480 rereplic inconclusive, HT1080 IDH1KD tx inconclusive, KB-V1 cytotox inconclusive
CC(C)=C1C2CCC1C1C(=O)N(CCc3ccccc3)C(=O)C21 (stereo unspecified)	KB-V1 cytotox 10.3µM
CC(C)(C)OC(=O)N1CCC(c2c(C(=O)NC3CC3)cnn2-c2ccc(Cl)cc2)CC1	KB-V1 cytotox inconclusive
C=CCSc1nnc(NC(=O)c2cccc(S(=O)(=O)N(C)c3ccccc3)c2)s1	MCF10A rerep inconclusive, KB-V1 cytotox 16µM
Nc1c(C(=O)NCCc2ccccc2)sc2nc(N3CCOCC3)c3c(c12)CCCC3	MCF10A rerep 16µM, SW480 rereplic 15µM
O=C(CN1CCN(C(=O)C2CCN(C(=O)/C=C/c3ccccc3)CC2)CC1)Nc1ccc(F)cc1	KB-V1 cytotox inconclusive
O=C(NNC1=C(C(=O)C(F)(F)F)CCC1)c1ccccc1Cl	MCF10A rerep inconclusive, KB-3-1 cytotox inconclusive, HT1080NT lethal 15µM, SW480 rereplic inconclusive, HT1080 IDH1KD tx inconclusive, KB-V1 cytotox inconclusive
O=C(O)c1ccccc1Nc1ccccc1C(=O)O	none
CCOC(=O)C1=C(Nc2ccccc2)CC(C)(O)C(C(=O)OCC)C1c1ccccc1 (stereo unspecified)	KB-V1 cytotox inconclusive
Oc1ccc2ccc3[nH]cnc3c2c1	none
CCOc1ccc(-n2nc3cc(C)c(N)cc3n2)cc1	MCF10A rerep 18µM, SW480 rereplic 16µM
COCCNC(=O)/C(C#N)=C/c1ccc(O)cc1	none
CCCCN(CCCC)S(=O)(=O)c1ccc(C(=O)Nc2nnc(CSC)o2)cc1	MCF10A rerep 10µM, KB-3-1 cytotox inconclusive, SW480 rereplic inconclusive, HT1080 IDH1KD tx inconclusive, KB-V1 cytotox inconclusive
O=C(COC(=O)CSc1ccc(F)cc1)NCc1ccco1	KB-3-1 cytotox inconclusive, KB-V1 cytotox inconclusive
Cc1cc(C(=O)Nc2sc3c(c2C#N)CCCC3)no1	MCF10A rerep inconclusive, KB-3-1 cytotox inconclusive, HT1080NT lethal inconclusive, SW480 rereplic 12µM, HT1080 IDH1KD tx inconclusive, KB-V1 cytotox inconclusive
Cc1ccc2nc(N(CCCN(C)C)C(=O)c3ccc4c(c3)CCCC4)sc2c1	MCF10A rerep inconclusive, KB-3-1 cytotox inconclusive, SW480 rereplic inconclusive, HT1080 IDH1KD tx inconclusive, KB-V1 cytotox 4.1µM
O=C(c1cc(COc2ccc(F)cc2F)on1)N1CC[C@@H]2CCCC[C@H]2C1	none
